The supplement of paper PMC11732987, “Enantioselective OTUD7B fragment discovery through chemoproteomics screening and high-throughput optimisation” (Communications Chemistry, 2025)

Key:
Experiment in all cases: log2 ratio of Biotin-Ahx-Ub-VS probe labelling (fragment/DMSO); higher = less target engagement (more negative = stronger competition), active = hit call of the paper (q ≤ 0.05, log2 ratio ≤ -1)
Settings in all cases: compound concentration: 200 uM; treatment time: 3 h
USP34 = USP34 (UniProt Q70CQ2)
Chain of USP34 (Q70CQ2 whole entry, the tested form may be a part): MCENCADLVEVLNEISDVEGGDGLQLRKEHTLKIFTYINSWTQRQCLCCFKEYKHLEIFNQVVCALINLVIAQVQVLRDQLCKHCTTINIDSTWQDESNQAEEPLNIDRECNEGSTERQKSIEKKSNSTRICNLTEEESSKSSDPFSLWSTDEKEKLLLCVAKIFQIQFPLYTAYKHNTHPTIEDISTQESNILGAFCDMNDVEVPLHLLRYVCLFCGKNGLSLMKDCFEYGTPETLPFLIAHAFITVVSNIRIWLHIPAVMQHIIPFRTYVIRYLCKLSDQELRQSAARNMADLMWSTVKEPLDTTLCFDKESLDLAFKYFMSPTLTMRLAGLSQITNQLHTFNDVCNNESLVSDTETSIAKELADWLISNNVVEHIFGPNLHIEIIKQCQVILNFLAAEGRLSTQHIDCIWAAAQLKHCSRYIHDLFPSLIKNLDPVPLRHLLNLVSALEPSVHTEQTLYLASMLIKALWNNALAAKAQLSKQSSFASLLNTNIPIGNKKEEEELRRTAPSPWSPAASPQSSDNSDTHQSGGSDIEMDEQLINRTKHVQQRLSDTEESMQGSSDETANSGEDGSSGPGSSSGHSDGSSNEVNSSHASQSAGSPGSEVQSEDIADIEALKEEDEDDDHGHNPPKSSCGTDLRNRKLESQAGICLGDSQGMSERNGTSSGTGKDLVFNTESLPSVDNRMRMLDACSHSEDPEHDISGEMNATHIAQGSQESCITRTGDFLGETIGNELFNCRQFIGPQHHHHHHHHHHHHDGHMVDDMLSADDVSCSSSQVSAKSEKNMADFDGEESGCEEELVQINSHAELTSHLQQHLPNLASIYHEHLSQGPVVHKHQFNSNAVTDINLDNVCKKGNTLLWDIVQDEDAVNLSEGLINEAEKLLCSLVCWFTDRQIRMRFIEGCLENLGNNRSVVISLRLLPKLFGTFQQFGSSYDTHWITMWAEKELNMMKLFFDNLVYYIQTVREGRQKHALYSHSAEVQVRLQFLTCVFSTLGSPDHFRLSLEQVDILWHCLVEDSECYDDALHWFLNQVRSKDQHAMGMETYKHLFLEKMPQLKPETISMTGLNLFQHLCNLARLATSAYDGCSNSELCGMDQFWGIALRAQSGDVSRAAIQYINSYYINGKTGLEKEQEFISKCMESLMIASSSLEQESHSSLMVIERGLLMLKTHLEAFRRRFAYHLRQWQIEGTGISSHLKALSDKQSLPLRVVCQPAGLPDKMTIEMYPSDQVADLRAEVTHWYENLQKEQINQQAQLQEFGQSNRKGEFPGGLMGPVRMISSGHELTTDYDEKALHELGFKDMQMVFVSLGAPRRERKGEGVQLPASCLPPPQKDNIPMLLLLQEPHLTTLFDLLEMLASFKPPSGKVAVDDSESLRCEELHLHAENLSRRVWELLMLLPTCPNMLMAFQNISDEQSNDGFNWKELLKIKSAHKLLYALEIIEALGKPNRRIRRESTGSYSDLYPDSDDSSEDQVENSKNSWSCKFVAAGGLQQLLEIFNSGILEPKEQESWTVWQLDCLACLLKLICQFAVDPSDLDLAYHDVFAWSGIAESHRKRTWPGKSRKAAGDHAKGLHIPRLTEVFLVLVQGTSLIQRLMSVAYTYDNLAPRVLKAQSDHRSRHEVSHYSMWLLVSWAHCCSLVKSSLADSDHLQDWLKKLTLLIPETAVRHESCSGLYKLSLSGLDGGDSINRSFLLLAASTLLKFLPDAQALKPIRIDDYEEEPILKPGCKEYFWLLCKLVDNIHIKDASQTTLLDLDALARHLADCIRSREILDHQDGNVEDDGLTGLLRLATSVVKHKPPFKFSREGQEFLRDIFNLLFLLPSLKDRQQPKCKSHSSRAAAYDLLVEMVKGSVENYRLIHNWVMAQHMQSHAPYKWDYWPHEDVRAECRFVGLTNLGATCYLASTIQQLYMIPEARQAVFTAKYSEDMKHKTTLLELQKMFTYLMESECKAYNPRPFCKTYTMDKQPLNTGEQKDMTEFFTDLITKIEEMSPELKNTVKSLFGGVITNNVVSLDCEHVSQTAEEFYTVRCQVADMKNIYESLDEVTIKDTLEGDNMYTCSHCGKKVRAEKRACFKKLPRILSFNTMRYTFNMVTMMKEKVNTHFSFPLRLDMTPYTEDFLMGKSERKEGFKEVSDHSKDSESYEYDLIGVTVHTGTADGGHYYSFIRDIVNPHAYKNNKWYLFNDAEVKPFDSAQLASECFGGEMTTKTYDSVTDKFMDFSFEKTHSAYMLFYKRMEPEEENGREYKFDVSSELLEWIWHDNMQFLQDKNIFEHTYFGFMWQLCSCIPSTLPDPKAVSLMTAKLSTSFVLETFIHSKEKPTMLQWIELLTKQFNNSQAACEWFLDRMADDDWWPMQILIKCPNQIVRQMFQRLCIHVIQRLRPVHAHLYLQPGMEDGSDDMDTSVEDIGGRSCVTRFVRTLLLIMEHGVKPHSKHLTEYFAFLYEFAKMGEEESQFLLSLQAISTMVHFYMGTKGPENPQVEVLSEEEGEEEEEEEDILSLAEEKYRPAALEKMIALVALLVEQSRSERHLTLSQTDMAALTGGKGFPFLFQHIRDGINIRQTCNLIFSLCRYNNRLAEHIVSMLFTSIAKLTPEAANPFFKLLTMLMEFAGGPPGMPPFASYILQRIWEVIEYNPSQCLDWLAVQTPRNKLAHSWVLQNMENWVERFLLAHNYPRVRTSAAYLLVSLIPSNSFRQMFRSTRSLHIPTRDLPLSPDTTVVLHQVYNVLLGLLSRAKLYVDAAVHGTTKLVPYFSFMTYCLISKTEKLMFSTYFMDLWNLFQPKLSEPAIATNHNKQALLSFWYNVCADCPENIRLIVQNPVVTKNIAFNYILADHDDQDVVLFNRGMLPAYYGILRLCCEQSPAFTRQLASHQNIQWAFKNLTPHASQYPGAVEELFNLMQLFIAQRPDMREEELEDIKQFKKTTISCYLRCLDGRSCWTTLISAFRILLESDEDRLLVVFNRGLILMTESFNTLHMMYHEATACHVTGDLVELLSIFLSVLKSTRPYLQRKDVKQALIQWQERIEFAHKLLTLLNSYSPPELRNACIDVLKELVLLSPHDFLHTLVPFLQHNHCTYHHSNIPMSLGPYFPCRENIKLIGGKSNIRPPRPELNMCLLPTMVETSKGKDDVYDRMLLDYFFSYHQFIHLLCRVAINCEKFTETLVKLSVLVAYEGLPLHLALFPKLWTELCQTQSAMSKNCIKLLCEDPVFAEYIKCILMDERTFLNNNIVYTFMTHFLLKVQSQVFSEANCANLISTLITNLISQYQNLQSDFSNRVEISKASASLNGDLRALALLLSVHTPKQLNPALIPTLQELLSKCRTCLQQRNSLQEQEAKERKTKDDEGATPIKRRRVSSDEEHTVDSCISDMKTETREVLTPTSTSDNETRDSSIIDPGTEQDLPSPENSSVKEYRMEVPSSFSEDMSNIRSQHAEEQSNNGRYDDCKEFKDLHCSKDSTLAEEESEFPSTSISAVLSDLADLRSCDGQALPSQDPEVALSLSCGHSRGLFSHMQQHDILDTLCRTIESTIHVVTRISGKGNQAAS
In short: (§1)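 Triplicate samples of HEK293T lysate, 495 µg each, received fragment at 200 µM or vehicle for 3 h, followed by Biotin-Ahx-Ub-VS (0.5 µM final) for 1 h. After NeutrAvidin enrichment of labelled DUBs and LysC/trypsin digestion, peptides were run by diaPASEF LC-MS/MS. The values are average log2 fragment/vehicle ratios from global-median-normalised Spectronaut label-free quantities, tested by unpaired t-test on proteins having ≥2 unique peptides.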

USP36 = target: T1, USP36 (UniProt Q9P275)
T1 sequence (whole entry): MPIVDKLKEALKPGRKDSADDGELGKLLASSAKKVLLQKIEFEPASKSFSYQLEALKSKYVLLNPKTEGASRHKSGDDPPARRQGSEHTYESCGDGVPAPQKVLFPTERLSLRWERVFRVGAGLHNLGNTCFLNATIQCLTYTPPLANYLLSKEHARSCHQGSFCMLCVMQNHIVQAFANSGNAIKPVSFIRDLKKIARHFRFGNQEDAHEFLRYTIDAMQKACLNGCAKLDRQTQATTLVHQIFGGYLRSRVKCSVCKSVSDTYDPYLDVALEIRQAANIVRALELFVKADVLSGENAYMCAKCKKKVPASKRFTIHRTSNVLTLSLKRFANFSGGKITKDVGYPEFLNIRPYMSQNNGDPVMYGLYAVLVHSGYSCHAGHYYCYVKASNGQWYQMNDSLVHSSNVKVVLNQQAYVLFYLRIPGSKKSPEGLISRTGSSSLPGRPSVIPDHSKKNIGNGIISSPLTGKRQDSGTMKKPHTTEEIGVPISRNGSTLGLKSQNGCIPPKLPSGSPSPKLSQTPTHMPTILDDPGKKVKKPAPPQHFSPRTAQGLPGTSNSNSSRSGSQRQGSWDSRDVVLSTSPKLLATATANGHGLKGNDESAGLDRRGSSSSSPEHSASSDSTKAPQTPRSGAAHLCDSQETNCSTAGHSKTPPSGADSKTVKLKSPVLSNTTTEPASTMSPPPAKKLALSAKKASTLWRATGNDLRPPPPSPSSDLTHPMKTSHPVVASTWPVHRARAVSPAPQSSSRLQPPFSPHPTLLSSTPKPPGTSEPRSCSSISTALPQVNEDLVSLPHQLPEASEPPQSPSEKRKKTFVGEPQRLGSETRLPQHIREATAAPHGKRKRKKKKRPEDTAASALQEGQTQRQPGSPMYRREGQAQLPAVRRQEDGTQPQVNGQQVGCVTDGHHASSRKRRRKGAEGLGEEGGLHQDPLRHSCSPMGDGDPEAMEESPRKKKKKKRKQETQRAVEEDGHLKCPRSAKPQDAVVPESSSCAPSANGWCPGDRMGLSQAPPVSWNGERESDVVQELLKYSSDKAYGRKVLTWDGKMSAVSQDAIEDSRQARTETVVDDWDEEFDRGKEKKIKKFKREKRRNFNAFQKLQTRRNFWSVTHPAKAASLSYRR
In short: as §1

USP38 = target: T2, USP38 (UniProt Q8NB14)
T2 sequence (whole entry): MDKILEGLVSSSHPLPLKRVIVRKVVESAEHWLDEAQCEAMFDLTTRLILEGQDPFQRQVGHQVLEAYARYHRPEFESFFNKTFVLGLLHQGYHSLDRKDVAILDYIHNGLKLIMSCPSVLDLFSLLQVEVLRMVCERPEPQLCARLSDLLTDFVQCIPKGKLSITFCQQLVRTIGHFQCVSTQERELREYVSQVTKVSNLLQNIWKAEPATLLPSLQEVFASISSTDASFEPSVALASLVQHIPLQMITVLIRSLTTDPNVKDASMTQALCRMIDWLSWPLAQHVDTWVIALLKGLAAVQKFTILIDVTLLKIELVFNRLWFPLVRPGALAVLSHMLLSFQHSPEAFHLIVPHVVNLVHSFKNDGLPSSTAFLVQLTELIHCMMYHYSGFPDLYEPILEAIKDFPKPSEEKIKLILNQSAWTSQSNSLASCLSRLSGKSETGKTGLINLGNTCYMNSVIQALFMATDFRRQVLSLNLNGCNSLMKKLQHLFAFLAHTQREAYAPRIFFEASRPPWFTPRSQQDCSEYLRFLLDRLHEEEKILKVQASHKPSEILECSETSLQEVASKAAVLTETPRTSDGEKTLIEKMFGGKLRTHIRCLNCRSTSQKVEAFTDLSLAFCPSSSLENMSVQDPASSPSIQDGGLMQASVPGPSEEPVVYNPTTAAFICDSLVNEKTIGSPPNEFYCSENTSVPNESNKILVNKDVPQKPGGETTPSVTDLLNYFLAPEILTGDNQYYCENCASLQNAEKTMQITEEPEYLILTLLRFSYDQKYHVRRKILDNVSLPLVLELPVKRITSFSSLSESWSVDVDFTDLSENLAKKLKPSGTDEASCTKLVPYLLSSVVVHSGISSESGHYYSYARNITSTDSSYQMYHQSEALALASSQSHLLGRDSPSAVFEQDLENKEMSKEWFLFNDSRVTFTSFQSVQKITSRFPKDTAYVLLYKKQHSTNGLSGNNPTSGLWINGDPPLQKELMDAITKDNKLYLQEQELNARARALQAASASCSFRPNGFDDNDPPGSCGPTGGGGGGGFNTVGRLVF
In short: as §1

USP39 = target: T3, USP39 (UniProt Q53GS9)
T3 sequence (whole entry): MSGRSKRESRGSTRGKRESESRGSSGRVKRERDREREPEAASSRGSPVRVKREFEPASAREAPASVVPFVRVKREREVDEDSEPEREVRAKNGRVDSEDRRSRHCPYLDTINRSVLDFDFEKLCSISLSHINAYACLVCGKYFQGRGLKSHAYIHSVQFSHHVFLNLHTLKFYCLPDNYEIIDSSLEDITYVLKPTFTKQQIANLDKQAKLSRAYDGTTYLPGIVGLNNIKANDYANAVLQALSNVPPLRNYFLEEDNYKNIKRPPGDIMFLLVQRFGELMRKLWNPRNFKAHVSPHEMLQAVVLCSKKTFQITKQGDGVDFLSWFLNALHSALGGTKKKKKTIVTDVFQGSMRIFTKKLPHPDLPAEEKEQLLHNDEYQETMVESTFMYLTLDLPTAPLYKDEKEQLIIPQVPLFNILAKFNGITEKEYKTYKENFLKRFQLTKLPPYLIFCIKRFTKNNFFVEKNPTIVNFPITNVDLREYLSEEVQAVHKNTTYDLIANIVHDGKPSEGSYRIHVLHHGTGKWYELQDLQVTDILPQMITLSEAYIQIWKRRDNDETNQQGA
In short: as §1

USP4 = target: T4, USP4 (UniProt Q13107)
T4 sequence (whole entry): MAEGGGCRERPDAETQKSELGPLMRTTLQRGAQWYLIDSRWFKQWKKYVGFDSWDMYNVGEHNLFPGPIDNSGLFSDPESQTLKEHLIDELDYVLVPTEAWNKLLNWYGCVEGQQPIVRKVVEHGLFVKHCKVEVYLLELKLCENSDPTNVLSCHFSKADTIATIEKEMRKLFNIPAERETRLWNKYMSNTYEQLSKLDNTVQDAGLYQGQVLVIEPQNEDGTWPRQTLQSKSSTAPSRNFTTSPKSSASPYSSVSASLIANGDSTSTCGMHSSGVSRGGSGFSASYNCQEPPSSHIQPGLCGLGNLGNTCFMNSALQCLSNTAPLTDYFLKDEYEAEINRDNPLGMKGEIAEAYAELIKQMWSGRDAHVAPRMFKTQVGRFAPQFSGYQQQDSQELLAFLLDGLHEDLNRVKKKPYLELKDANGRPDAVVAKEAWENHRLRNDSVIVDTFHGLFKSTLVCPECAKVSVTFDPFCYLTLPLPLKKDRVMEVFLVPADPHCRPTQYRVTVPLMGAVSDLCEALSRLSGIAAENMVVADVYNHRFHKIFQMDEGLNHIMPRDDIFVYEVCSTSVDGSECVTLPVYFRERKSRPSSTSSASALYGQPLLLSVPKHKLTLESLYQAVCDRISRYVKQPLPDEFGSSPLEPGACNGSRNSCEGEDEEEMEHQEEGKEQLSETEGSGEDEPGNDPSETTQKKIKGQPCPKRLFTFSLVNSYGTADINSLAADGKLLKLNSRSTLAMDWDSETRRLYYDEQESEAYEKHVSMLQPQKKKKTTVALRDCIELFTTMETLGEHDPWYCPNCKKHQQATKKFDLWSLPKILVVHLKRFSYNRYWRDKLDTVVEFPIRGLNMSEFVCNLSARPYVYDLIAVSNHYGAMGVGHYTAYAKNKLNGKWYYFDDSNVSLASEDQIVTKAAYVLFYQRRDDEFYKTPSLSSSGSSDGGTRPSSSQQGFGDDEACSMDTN
In short: as §1

Measured: log2 ratio of Biotin-Ahx-Ub-VS probe labelling

O=C(CCl)N1CCC(c2noc3cc(F)ccc23)CC1
inactive: USP34 -0.276 | USP36 -0.165 | USP38 0.108 | USP39 0.43 | USP4 -0.235
